# Shown are actives, neighbours in structure and some others; about 6.6% of the full set was active somewhere.
# GRIN3A LBD mod = binders of NR3A ligand-binding domain, primary screen, biophysical, differential scanning fluorimetry, uHTS; Glutamate receptor ionotropic, NMDA 3A (GRIN3A) ligand-binding domain; NR3A LBD differential scanning fluorimetry, Tm shift; 0% = protein alone, 100% = glycine-bound protein; Tm shift relative to glycine control, % at 25 µM; 340,000 compounds, 2.5% hits; AID 1259313, 2017;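 active = melting temperature shift of at least 10% of the positive control shift, at one fixed dose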
# MPTP inh = mitochondrial permeability transition pore inhibitors, primary screen, biochemical, isolated mouse mitochondria, absorbance; 360,000 compounds, 1.4% hits; Ca2+ swelling absorbance, 30 min; AID 602449, 2012; inhibition, % at 10 µM;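 active = inhibition of 50% or more, scaled per plate between neutral and stimulator controls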;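 note: 0% = DMSO wells given calcium and 100% = 1 mM EGTA wells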
# Beta cell apopt = inhibitors of cytokine-induced beta cell apoptosis, primary screen, luminescence. INS-1E cytokine-induced death, ATP luminescence, 48 h; percent of positive-control rescue, neutral wells zero. protection from apoptosis, % (concentration not given with the values). 300,000 compounds, 0.8% hits;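 active = Every replicate reaches about 75%, or at least half do and their mean reaches it too, limit read from the data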;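 note: 0% = cytokine-treated negative control wells and 100% = positive control rescue; higher means more ATP so stronger rescue from cytokine killing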
# Gli-Sufu antag = Gli-Sufu pathway antagonists, primary screen, luciferase luminescence, Sufu-KO-LIGHT cells, uHTS | Sufu-KO-LIGHT fibroblasts, Gli luciferase reporter luminescence | inhibition, % at 5 µM | 340,000 compounds, 0.74% hits;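 active = inhibition above about 55%, limit read from the data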;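 note: 0% = DMSO-treated cells and 100% = wells with medium but no cells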
# CSC inhib = cancer stem cell viability inhibitors, primary screen, luminescence; cancer stem cell-like cells viability; inhibition, % at 7.5 µM; 300,000 compounds, 1.1% hits; in the data active = inhibition above about 75%; tested in HMLE shEcad cells
# Mdm2-MdmX inh = inhibitors of human Mdm2-MdmX association, primary screen, cell-based, luminescence, split luciferase, SaOS-2, uHTS; 330,000 compounds, 3% hits; inhibition, % at 8 µM; SaOS-2 split-luciferase Mdm2/MdmX complementation; Protein Mdm4 (Homo sapiens) + E3 ubiquitin-protein ligase Mdm2 (Homo sapiens), …; AID 485346, 2010;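 active = inhibition of at least 50% at 8 µM in the primary screen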
# Target sequence (O15151 whole entry, looked up): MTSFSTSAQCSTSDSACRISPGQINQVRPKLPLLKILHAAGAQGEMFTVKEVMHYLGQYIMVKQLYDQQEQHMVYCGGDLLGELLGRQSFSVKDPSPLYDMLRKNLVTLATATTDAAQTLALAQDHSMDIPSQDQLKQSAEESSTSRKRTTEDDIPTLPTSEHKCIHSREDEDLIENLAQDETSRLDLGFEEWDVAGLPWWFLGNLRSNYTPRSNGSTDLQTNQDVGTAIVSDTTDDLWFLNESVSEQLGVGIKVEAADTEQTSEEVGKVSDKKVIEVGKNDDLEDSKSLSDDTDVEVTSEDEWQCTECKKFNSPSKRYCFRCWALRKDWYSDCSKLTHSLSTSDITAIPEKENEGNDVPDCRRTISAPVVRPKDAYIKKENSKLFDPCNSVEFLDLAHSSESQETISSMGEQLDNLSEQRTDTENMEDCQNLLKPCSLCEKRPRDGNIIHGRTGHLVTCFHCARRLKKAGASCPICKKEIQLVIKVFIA
# Target sequence (Q00987 whole entry, looked up): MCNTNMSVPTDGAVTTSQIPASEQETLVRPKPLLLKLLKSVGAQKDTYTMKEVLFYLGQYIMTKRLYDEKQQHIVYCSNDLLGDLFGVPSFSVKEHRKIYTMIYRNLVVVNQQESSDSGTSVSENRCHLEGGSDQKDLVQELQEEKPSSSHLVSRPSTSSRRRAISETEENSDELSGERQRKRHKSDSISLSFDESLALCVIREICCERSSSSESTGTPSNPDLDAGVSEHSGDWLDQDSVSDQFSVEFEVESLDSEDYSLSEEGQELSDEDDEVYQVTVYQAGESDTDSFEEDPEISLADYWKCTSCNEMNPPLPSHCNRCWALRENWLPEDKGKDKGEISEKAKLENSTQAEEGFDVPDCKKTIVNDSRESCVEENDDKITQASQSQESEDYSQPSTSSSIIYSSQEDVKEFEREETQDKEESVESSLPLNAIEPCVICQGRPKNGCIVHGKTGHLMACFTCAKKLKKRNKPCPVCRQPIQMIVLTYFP
# Rh123 counter = fluorescence retest of MPTP screen hits in isolated mitochondria, single concentration | membrane potential, Rhodamine 123 fluorescence | shares compounds with MPTP inh | inhibition, % at 10 µM | 5,000 compounds, 78% hits | AID 624504, 2012; in the data active = inhibition above about 22%;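 note: 0% = DMSO vehicle and 100% = positive control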
# * hit, by the source's call; · = no result shown.
SMILES,GRIN3A LBD mod,MPTP inh,Beta cell apopt,Gli-Sufu antag,CSC inhib,Mdm2-MdmX inh,Rh123 counter
Nc1ncnc2c1ncn2[C@@H]1O[C@H](CNC(=O)[C@H]2CCC(=O)N2)[C@@H](O)[C@H]1O,1.2,-1.0,·,-5.7,·,3.4,·
Cc1cc(-c2cccnc2)c(C#N)c(SCC#N)n1,-0.7,-0.8,3.7,-4.9,-4.9,32.1,·
CCCOc1ccc(/C(O)=C2\C(=O)C(=O)N(c3ccccn3)C2c2ccccc2F)cc1C (stereo not drawn),-2.0,3.0,-10.5,1.7,-12.6,16.1,·
Cc1ccc2c(c1)nnn2C1CCN(S(=O)(=O)c2ccc(C(=O)N3CC(C)CC(C)C3)cc2)CC1 (stereo not drawn),-0.7,56.4*,24.3,36.9,12.5,47.8,40.0*
Cc1nnsc1C(=O)NC1CCCc2c1cnn2-c1cc(F)cc(F)c1 (stereo not drawn),3.5,-0.3,24.7,5.3,1.9,12.7,·
COc1ccc(OC)c(NC(=O)c2cc(-c3c(C)cc(C)cc3O)n[nH]2)c1,6.6,2.0,-24.9,3.4,4.3,40.7,·
CCCCn1c(/C=N/Nc2nc3ccccc3[nH]2)nc2ccccc21,-5.4,100.4*,75.9*,2.9,·,47.4,84.0*
CN(c1ccccc1)S(=O)(=O)c1ccc(NC(=O)c2ccc(F)cc2)cc1,-13.5,58.3*,·,-0.9,-4.1,16.4,60.6*
O=C(COC(=O)c1ccc(OC(F)F)cc1)NCCCN1CCCC1=O,0.3,1.2,-3.8,1.1,4.0,5.5,·
O=C(Nc1ccc(Cl)cc1)N[C@@H]1c2c(ccc3ccccc23)OC[C@@H]1CO,25.7*,93.3*,-0.7,5.5,23.2,6.6,74.5*
C/C(=N\OC(=O)Nc1ccc(Cl)cc1)c1ncc(C(F)(F)F)cc1N1CCOCC1,2.9,98.6*,2.3,-14.3,23.3,-42.8,93.6*
CCCNc1c(NC(=O)C2CCC(C)CC2)c(=O)oc2ccccc12 (stereo not drawn),0.5,-0.6,3.9,5.5,-11.1,20.4,·
Cn1c(=O)c2[nH]c(-c3ccc(S(=O)(=O)O)cc3)nc2n(C)c1=O,-4.7,1.1,0.4,-0.6,-11.3,22.4,·
O=C(Nc1ccc2c(c1)OCO2)NC1(C(F)(F)F)Oc2ccccc2O1,1.1,55.1*,0.2,20.3,·,-5.9,59.6*
Cc1ccc(S(=O)(=O)Nc2c(C)nc3nc[nH]n3c2=O)c(C)c1,1.1,0.3,1.8,-19.3,-27.8,-13.1,·
COC(=O)c1ccc(NC(=O)Nc2ccc(F)c(Cl)c2)cc1,41.3*,91.2*,-5.0,-14.6,-3.3,37.0,83.2*
CCOc1ccc(NC(=O)Nc2ccc3nsnc3c2)cc1,25.6*,91.3*,3.9,-21.5,29.2,7.1,89.4*
Cc1c(Cl)cccc1NC(=S)NCCc1ccc(C(F)(F)F)cc1,7.2,98.4*,-3.2,1.1,31.2,5.2,95.9*
Cc1cccc(/C=N\NC(=O)c2ccc(Cl)cc2)c1O,10.1*,73.5*,95.6*,36.2,-12.6,29.7,80.2*
FC(F)(F)Oc1ccc(NC(=S)Nc2ccccc2N2CCOCC2)cc1,-6.8,89.8*,-0.3,-0.7,7.6,17.6,81.1*
CCOc1ccc(N2CC(C(=O)NCCCc3ccccc3)CC2=O)cc1 (stereo not drawn),-0.8,-1.5,5.6,-0.9,-4.2,-13.4,·
COCCN1CC(C(=O)NCCc2nc(C)c(C)s2)CCC1=O (stereo not drawn),-1.1,-0.1,6.9,-2.6,-5.6,1.2,·
Fc1ccc2[nH]c3c(Cl)ncnc3c2c1,0.8,-0.9,1.2,-2.1,-10.7,-8.1,·
O=C(Oc1c(Br)cc([N+](=O)[O-])cc1Br)c1cccnc1,-1.5,71.7*,-6.7,-3.6,0.0,22.6,95.6*
Cc1ccc(CNC(=O)CN2C(=O)NC3(CC(C)CC(C)(C)C3)C2=O)cc1 (stereo not drawn),-0.4,0.8,·,1.3,·,10.8,·
SMILES,GRIN3A LBD mod,MPTP inh,Beta cell apopt,Gli-Sufu antag,CSC inhib,Mdm2-MdmX inh,Rh123 counter
CCc1nc(C)c(C(=O)N2CCCC(C(=O)Nc3cccc(-c4cccc(C)c4)c3)C2)o1 (stereo not drawn),-2.7,0.3,-3.9,-0.5,13.5,-14.0,·
Oc1ccc(/C=N/n2c(COc3ccccc3)n[nH]c2=S)c(O)c1,-0.5,-3.0,·,-21.1,·,14.2,·
Cc1ccc(NC(=O)/C(=C\c2ccc3c(c2)OCO3)NC(=O)c2ccco2)cc1,1.5,-1.3,-7.3,-1.7,-13.2,10.3,·
O=C(NCCNC(=O)c1cc(OCC(F)(F)F)ccc1OCC(F)(F)F)Nc1ccc(OC(F)(F)F)cc1,7.5,80.1*,0.3,1.4,8.3,0.7,83.9*
COc1ccc(-c2ocnc2C(=O)NCc2nn(-c3ccccc3)nc2C)cc1,2.0,97.5*,65.6,4.5,14.5,44.2,86.7*
O=C(NC1CCOCC1)C1CCC(=O)N(CCc2ccc(Cl)cc2)C1 (stereo not drawn),1.2,-2.3,-0.9,-14.9,2.2,13.6,·
O=C(CNC(c1ccccc1)c1ccccc1)Nc1ccccc1F,1.3,0.3,-4.8,-2.6,-14.5,-9.8,·
S=C(NCCc1ccccn1)Nc1cc(Cl)cc(Cl)c1,-9.8,60.1*,4.2,-3.2,22.1,15.4,77.1*
COc1ccc(S(=O)(=O)CCC(=O)N2CCN(c3ccc(C(C)=O)cc3)CC2)cc1,0.4,-1.5,-6.4,-19.0,-6.3,-25.1,·
COc1ccc(N2CC(C(=O)N[C@@H](C)C(=O)NCCc3ccccc3)CC2=O)cc1 (stereo partly drawn),0.5,-2.2,-9.0,-10.5,-10.4,-5.0,·
Cc1cccc(C(=O)NC(=S)NNC(=O)c2ccc(Cl)cc2)c1,-8.9,95.0*,3.3,-1.8,36.7,·,19.1
O=C(Nc1ccc(Br)cc1)Nc1ccccc1Cl,21.0*,78.5*,23.6,-41.5,13.5,-72.9,103.2*
O=[N+]([O-])c1cccc(S(=O)(=O)NCc2ccncc2)c1,-0.2,81.7*,35.5,33.9,·,-2.4,60.4*
CC(NC(=O)CCNC(=O)N1CCn2c1nc1ccccc12)c1ccccc1 (stereo not drawn),-3.7,3.7,-1.2,-45.1,-7.3,5.0,·
CC(=O)Nc1ccc(NC(=O)C(C)OC(=O)c2ccc(S(=O)(=O)N3CCCCC3)cc2)cc1 (stereo not drawn),-5.3,-0.1,-0.8,-1.4,-7.1,45.0,·
CNC(=O)C1=C(C)Nc2nc3ccccc3n2C1c1ccc(F)cc1 (stereo not drawn),0.9,-0.5,-4.6,-3.1,-25.5,12.6,·
S=C(NCCc1ccccc1)Nc1ccc(Cl)cc1,27.3*,100.2*,0.2,-21.7,1.7,-35.2,90.0*
Fc1nc(F)c(F)c(NCCCNc2c(F)c(F)nc(F)c2F)c1F,3.3,92.6*,2.8,7.5,22.2,31.2,94.5*
Fc1ccccc1CNCc1ccc2c(c1)OCO2,-2.1,-1.1,1.2,1.6,-17.2,0.8,·
CCOC(=O)c1ccc(-n2[nH]c(-c3ccccc3)cc2=O)cc1,-4.6,88.4*,11.7,-6.5,79.0*,31.7,78.6*
OC1(c2cccc(C(F)(F)F)c2)CCN(c2ncnc3c2[nH]c2ccc(F)cc23)CC1,9.5,50.4*,·,-19.7,·,·,87.4*

# Source: PubChem
